About 2,000 (36%) of roughly 5,500 compounds were called active. Not shown: some 18% with an inconclusive outcome. Cut-off read from the data, not from the text of the source: active = normalized growth mostly below about 0.91 (no sharp cut-off); inconclusive = no clear call, values can overlap the other calls; inactive = mostly above about 0.92. Some of the results follow.
Assay: chemical genetic growth profiling, strain panel (AID 1159580);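 note: tested at 20 µM; growth read once vehicle control cultures reached saturation at 30 °C; 1 = growth at the plate median or of vehicle wells; lower values mean less growth of the strain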
Settings: growth OD

Measured: normalized growth

CC1[C@H](C)OC(=O)CC(O)CC(O)CC(O)CCC(O)C(O)C[C@]2(O)CC(O)C(C(=O)O)C(CC(OC3O[C@H](C)[C@@H](O)[C@H](N)[C@@H]3O)/C=C/C=C/C=C/C=C/CC/C=C/C=C/[C@H](C)[C@H]1O)O2 (stereo partly specified)
inactive: S. cerevisiae deletion strains, locus YKL160W, strain elf1, hits give low values 0.952 | S. cerevisiae deletion strains, locus YKR091W, strain srl3, hits give low values 0.986 | S. cerevisiae deletion strains, locus YLR320W, strain mms22, hits give low values 1 | S. cerevisiae deletion strains, locus YMR205C, strain PFK2, hits give low values 0.916 | S. cerevisiae deletion strains, locus YNR049C, strain mso1, hits give low values 0.951 | S. cerevisiae deletion strains, locus YOL012C, strain htz1 0.206 | S. cerevisiae deletion strains, locus YOR070C, strain gyp1, hits give low values 0.95 | S. cerevisiae deletion strains, locus YOR270C, strain vph1, hits give low values 0.837 | S. cerevisiae deletion strains, locus YOR290C, strain snf2, hits give low values 1.01 | S. cerevisiae deletion strains, locus YPL240C, strain hsp82, hits give low values 0.943
active: S. cerevisiae deletion strains, locus YKL009W, strain mrt4, hits give low values 0.0887 | S. cerevisiae deletion strains, locus YKL068W, hits give low values 0.0555 | S. cerevisiae deletion strains, locus YKL085W, strain MDH1 (second series), hits give low values 0.0538 | S. cerevisiae deletion strains, locus YKL085W, strain MDH1, hits give low values 0.0538 | S. cerevisiae deletion strains, locus YKL190W, strain CNB1, hits give low values 0.193 | S. cerevisiae deletion strains, locus YKR001C, strain vps1, hits give low values 0.0857 | S. cerevisiae deletion strains, locus YKR026C, strain gcn3, hits give low values 0.0734 | S. cerevisiae deletion strains, locus YLL001W, strain dnm1, hits give low values 0.759 | S. cerevisiae deletion strains, locus YLL026W, hits give low values 0.446 | S. cerevisiae deletion strains, locus YLL041C, strain sdh2, hits give low values 0.913 | S. cerevisiae deletion strains, locus YLR027C, strain aat2, hits give low values 0.633 | S. cerevisiae deletion strains, locus YLR039C, strain RIC1, hits give low values 0.0871 | S. cerevisiae deletion strains, locus YLR058C, strain SHM2, hits give low values 0.374 | S. cerevisiae deletion strains, locus YLR102C, strain apc9, hits give low values 0.283 | S. cerevisiae deletion strains, locus YLR113W, strain HOG1, hits give low values 0.124 | S. cerevisiae deletion strains, locus YLR221C, strain rsa3, hits give low values 0.36 | S. cerevisiae deletion strains, locus YLR258W, strain gsy2, hits give low values 0.857 | S. cerevisiae deletion strains, locus YLR262C, strain YPT6 (second series), hits give low values 0.799 | S. cerevisiae deletion strains, locus YLR262C, strain YPT6, hits give low values 0.0948 | S. cerevisiae deletion strains, locus YLR268W, strain sec22, hits give low values 0.119 | S. cerevisiae deletion strains, locus YLR330W, strain CHS5, hits give low values 0.176 | S. cerevisiae deletion strains, locus YLR342W, strain FKS1 (second series), hits give low values 0.126 | S. cerevisiae deletion strains, locus YLR342W, strain FKS1, hits give low values 0.376 | S. cerevisiae deletion strains, locus YLR357W, strain rsc2, hits give low values 0.123 | S. cerevisiae deletion strains, locus YLR370C, strain arc18, hits give low values 0.0729 | S. cerevisiae deletion strains, locus YLR371W, strain rom2, hits give low values 0.112 | S. cerevisiae deletion strains, locus YLR384C, strain iki3, hits give low values 0.907 | S. cerevisiae deletion strains, locus YLR418C, strain cdc73, hits give low values 0.202 | S. cerevisiae deletion strains, locus YML016C, strain PPZ1, hits give low values 0.841 | S. cerevisiae deletion strains, locus YML032C, strain rad52, hits give low values 0.333 | S. cerevisiae deletion strains, locus YML120C, strain ndi1, hits give low values 0.0634 | S. cerevisiae deletion strains, locus YML124C, strain tub3, hits give low values 0.103 | S. cerevisiae deletion strains, locus YMR058W, strain fet3, hits give low values 0.318 | S. cerevisiae deletion strains, locus YMR078C, strain ctf18, hits give low values 0.612 | S. cerevisiae deletion strains, locus YMR125W, strain sto1, hits give low values 0.112 | S. cerevisiae deletion strains, locus YMR129W, hits give low values 0.0795 | S. cerevisiae deletion strains, locus YMR223W, strain ubp8, hits give low values 0.0876 | S. cerevisiae deletion strains, locus YMR231W, strain pep5, hits give low values 0.839 | S. cerevisiae deletion strains, locus YMR263W, strain SAP30, hits give low values 0.0585 | S. cerevisiae deletion strains, locus YMR307W, strain GAS1, hits give low values 0.103 | S. cerevisiae deletion strains, locus YNL067W, strain RPL9B, hits give low values 0.0572 | S. cerevisiae deletion strains, locus YNL071W, strain lat1, hits give low values 0.885 | S. cerevisiae deletion strains, locus YNL128W, strain TEP1, hits give low values 0.0617 | S. cerevisiae deletion strains, locus YNL153C, strain GIM3, hits give low values 0.0492 | S. cerevisiae deletion strains, locus YNL183C, strain NPR1, hits give low values 0.00104 | S. cerevisiae deletion strains, locus YNL209W, strain ssb2, hits give low values 0.816 | S. cerevisiae deletion strains, locus YNL233W, strain BNI4, hits give low values 0.135 | S. cerevisiae deletion strains, locus YNL248C, strain rpa49, hits give low values 0.104 | S. cerevisiae deletion strains, locus YNL250W, strain rad50, hits give low values 0.0643 | S. cerevisiae deletion strains, locus YNL271C, strain bni1, hits give low values 0.0657 | S. cerevisiae deletion strains, locus YNL298W, strain CLA4, hits give low values 0.0613 | S. cerevisiae deletion strains, locus YNL307C, strain MCK1, hits give low values 0.0855 | S. cerevisiae deletion strains, locus YNL322C, strain KRE1 (second series), hits give low values 0.695 | S. cerevisiae deletion strains, locus YNL322C, strain KRE1, hits give low values 0.0469 | S. cerevisiae deletion strains, locus YNR052C, strain pop2, hits give low values 0.0638 | S. cerevisiae deletion strains, locus YOL006C, strain TOP1, hits give low values 0.276 | S. cerevisiae deletion strains, locus YOL147C, strain pex11, hits give low values 0.111 | S. cerevisiae deletion strains, locus YOR001W, strain rrp6, hits give low values 0.102 | S. cerevisiae deletion strains, locus YOR061W, strain CKA2, hits give low values 0.41 | S. cerevisiae deletion strains, locus YOR069W, strain VPS5, hits give low values 0.156 | S. cerevisiae deletion strains, locus YOR080W, strain dia2, hits give low values 0.826 | S. cerevisiae deletion strains, locus YOR083W, strain WHI5, hits give low values 0.798 | S. cerevisiae deletion strains, locus YOR106W, strain vam3, hits give low values 0.284 | S. cerevisiae deletion strains, locus YOR136W, strain idh2, hits give low values 0.221 | S. cerevisiae deletion strains, locus YOR144C, strain elg1, hits give low values 0.123 | S. cerevisiae deletion strains, locus YOR184W, strain ser1, hits give low values 0.0785 | S. cerevisiae deletion strains, locus YOR231W, strain MKK1, hits give low values 0.105 | S. cerevisiae deletion strains, locus YOR265W, strain rbl2, hits give low values 0.887 | S. cerevisiae deletion strains, locus YOR316C, strain cot1, hits give low values 0.236 | S. cerevisiae deletion strains, locus YPL051W, strain arl3, hits give low values 0.885 | S. cerevisiae deletion strains, locus YPL055C, strain LGE1, hits give low values 0.0909 | S. cerevisiae deletion strains, locus YPL078C, strain atp4, hits give low values 0.757 | S. cerevisiae deletion strains, locus YPL106C, strain sse1, hits give low values 0.229 | S. cerevisiae deletion strains, locus YPL241C, strain CIN2, hits give low values 0.182 | S. cerevisiae deletion strains, locus YPL256C, strain CLN2, hits give low values 0.116 | S. cerevisiae deletion strains, locus YPR119W, strain clb2, hits give low values 0.271 | S. cerevisiae deletion strains, locus YPR141C, strain kar3, hits give low values 0.0655 | S. cerevisiae deletion strains, locus YPR163C, strain tif3, hits give low values 0.152 | S. cerevisiae deletion strains, locus YPR167C, strain met16, hits give low values 0.0932 | S. cerevisiae deletion strains, strain wtn01, hits give low values 0.0877 | S. cerevisiae strains, strain wild type, hits give low values 0.0547

Reference: PubChem BioAssay AID1159580 (chemical genetic matrix, 2015)
